# ZTA DNA inh = blocks Epstein-Barr virus ZTA, an EBNA-1 counter-screen. P03206. ZTA-DNA binding, fluorescence polarization. AID 2234. inhibition, % at 11 µM. 320,000 tested, 0.15% active; in the data active = inhibition above about 33%
# EBNA-1 inh = blocks EBNA-1 binding to DNA; EBNA-1 DNA binding, fluorescence polarization; inhibition, % at 14.8 µM; 300,000 tested, 0.34% active; AID 1950; in the data active = inhibition above about 28%
# rCAG binder = binds r(CAG) RNA repeats | r(CAG) RNA repeat, TO-PRO-1 dye displacement fluorescence | inhibition, % at 3 µM | 370,000 tested, 1.3% active;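 active = inhibition above the plate cutoff, the mean of all test compounds on that plate plus 3 SD, cut at about 35% in these data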;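 note: higher means more dye released from RNA so lower well fluorescence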
# PAFAH1B3 inh = inhibitors of human PAFAH1B3. Q15102. recombinant PAFAH1B3, FP-rhodamine probe, fluorescence polarization. inhibition, % at 3.39 µM. 340,000 tested, 0.28% active. AID 492972;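 active = inhibition above the screen-wide average of all tested compounds plus 3 SD, cut at about 25% in these data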
# Target sequence (Q15102 whole entry, looked up): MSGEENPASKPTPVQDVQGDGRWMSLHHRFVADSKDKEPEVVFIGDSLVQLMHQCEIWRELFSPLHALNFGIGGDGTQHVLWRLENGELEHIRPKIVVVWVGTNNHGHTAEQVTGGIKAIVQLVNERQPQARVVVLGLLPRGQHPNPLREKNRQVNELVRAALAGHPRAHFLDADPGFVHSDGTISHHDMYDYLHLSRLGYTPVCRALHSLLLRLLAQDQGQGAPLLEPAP
# PAFAH1B2 inh = blocks human PAF acetylhydrolase 1b catalytic subunit 2. P68402. recombinant PAFAH1B2, FP-rhodamine activity probe, fluorescence polarization. inhibition, % at 3.39 µM. 340,000 tested, 1.2% active. AID 492953;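 active = inhibition above the mean of all tested compounds plus 3 SD, cut at about 24% in these data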
# Target sequence (P68402 whole entry, looked up): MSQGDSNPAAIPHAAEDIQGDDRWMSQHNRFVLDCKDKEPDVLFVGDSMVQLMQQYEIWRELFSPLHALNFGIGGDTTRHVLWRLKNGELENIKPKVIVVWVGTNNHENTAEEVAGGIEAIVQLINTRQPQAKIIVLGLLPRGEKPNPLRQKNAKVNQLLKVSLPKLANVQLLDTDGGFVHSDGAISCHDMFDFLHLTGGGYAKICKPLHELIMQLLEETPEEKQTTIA
# PAFAH2 inh = PAFAH2 (human) inhibition | inhibition, % at 3.39 µM | 340,000 tested, 0.99% active | recombinant PAFAH2, FP-rhodamine activity probe, fluorescence polarization | Q99487;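 active = inhibition above the mean over all tested compounds plus 3 SD, cut at about 30% in these data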;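 note: inhibitors block probe labeling of enzyme so polarization drops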
# EBNA-1 confirm = EBNA-1 (EBV) inhibition, confirmation. shares compounds with EBNA-1 inh. inhibition, % at 14.8 µM. Recombinant EBNA-1 DBD, Cy5-DNA fluorescence polarization. 830 tested, 35% active;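 active = mean inhibition across replicates above a set limit taken from the earlier primary screen, cut at about 28% in these data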
# ZTA DNA inh trip = ZTA (EBV) inhibition, triplicate counter-screen; AID 2328; inhibition, % at 11.1 µM; 830 tested, under 10 active; Zta-ZRE DNA binding, Cy5 fluorescence polarization; shares compounds with EBNA-1 inh;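 active = mean inhibition over triplicates above a set limit taken from the primary EBNA-1 screen, cut at about 37% in these data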;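 note: purified full length Zta protein with Cy5 labeled ZRE DNA probe; inhibitors lower polarization by freeing the labeled DNA probe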
# Hits are given with their value; n = inactive; x = no result given; + = active, no number; ! = a repeat was not active. Most compounds without a hit are left out; they make up all but 2.9% or so of the library.
SMILES,ZTA DNA inh,EBNA-1 inh,rCAG binder,PAFAH1B3 inh,PAFAH1B2 inh,PAFAH2 inh,EBNA-1 confirm,ZTA DNA inh trip
CSC[C@H]1CN(CCc2ccccc2)C(=O)[C@@H]1CC(=O)Nc1ccc(Br)cc1,x,x,n,x,x,x,x,x
Cc1cc(NC(=O)COC(=O)c2oc3c(ccc4ccccc43)c2C)no1,n,50,n,n,n,n,56,n
CC(=O)OCCNc1cc(SCc2ccco2)c2nonc2c1[N+](=O)[O-],n,n,x,n,n,n,x,x
CCn1cc(/C=N/NC(=O)c2cc3c(ccc4ccccc43)o2)c2ccccc21,n,62,n,n,n,n,n,n
N[C@H](C(=O)N1CCC[C@@H]1C(=O)N1CCC2CCN(S(=O)(=O)c3ccccc3)CC21)c1ccccc1 (stereo partly specified),x,x,n,x,x,x,x,x
COCCCNC(=O)Cn1nc(Cc2ccncc2)c2ccccc2c1=O,x,x,n,x,x,x,x,x
CC(=O)N1CCC(=NNC(=O)c2cc3ccccc3cc2O)CC1,n,n,n,n,n,n,x,x
Cc1cccc(C(=O)OCC(=O)N2CCCCCC2)c1O,n,x,n,n,n,n,x,x
Cc1ccc2nc(-c3cccnc3SCC(=O)N3c4ccccc4CC3C)[nH]c2c1 (stereo unspecified),n,28,n,n,n,n,30,n
CN(C)CCCNC(=O)c1cc(C(=O)c2ccc(F)cc2)c[nH]1,n,n,n,n,n,n,x,x
CN(CCO)c1ccc2c(c1)Oc1ccccc1CN(Cc1cn(Cc3ccc(C(F)(F)F)cc3)nn1)S2(=O)=O,x,x,n,x,x,x,x,x
CC(=O)Nc1ccc2c(O)cc(S(=O)(=O)O)cc2c1,x,x,n,n,n,n,x,x
COc1cc(/C=C2/SC(=O)NC2=O)ccc1Oc1ccc([N+](=O)[O-])cc1[N+](=O)[O-],n,n,n,n,n,n,x,x
CC(C)c1ccccc1NC(=O)COC(=O)c1cc(=O)[nH]c(=O)[nH]1,n,n,n,n,n,n,x,x
COc1ccc(CN(CCN(C)C)c2ccccn2)cc1,n,+!,n,n,n,n,n,n
CCC(=O)NC(=S)Nc1ccc(NC(=O)c2ccc(C)c([N+](=O)[O-])c2)cc1,n,43,n,n,n,n,33,n
Cc1c(NS(=O)(=O)c2ccc3c(c2)CCN3C(=O)C2CC2)c(=O)n(-c2ccccc2)n1C,n,42.8,n,n,n,n,n,n
Cc1nn(CC(=O)NCc2cccc3ccccc23)c(=O)c2ccccc12,n,31,n,n,n,n,n,n
COc1cc(C(=O)Oc2ccc(/C=N/NC(=O)c3ccncc3)cc2)cc(OC)c1OC,n,34,n,n,n,n,n,n
O=C(Cn1nc(C(=O)O)c2ccccc2c1=O)Nc1nc(-c2ccccc2)cs1,n,31.5,n,n,n,n,30.2,n
Cc1csc(NC(=O)CSc2nc3sc(C)c(C)c3c(=O)[nH]2)n1,n,53,n,n,n,n,n,n
Cc1cccc(/C=N/NC(=O)c2cc3c(s2)-c2ccccc2CC3)c1,n,132,n,n,n,n,n,n
O=C(CSc1nc2ncc(Cl)cc2[nH]1)c1c[nH]c2ccccc12,n,31.0,n,n,n,n,n,n
COc1cc(/C=N/NC(=O)c2[nH]nc3c2CCc2ccccc2-3)ccc1O,n,n,n,n,n,n,x,x
C/C(=N\NC(=O)c1c(Br)cnn1C)c1ccc(NC(=O)c2ccc(F)cc2)cc1,n,49.8,n,n,n,n,68.5,n
SMILES,ZTA DNA inh,EBNA-1 inh,rCAG binder,PAFAH1B3 inh,PAFAH1B2 inh,PAFAH2 inh,EBNA-1 confirm,ZTA DNA inh trip
CCOC(=O)c1c(-c2ccc(C)o2)csc1NC(=S)NC(=O)c1ccc(F)cc1,n,28.2,n,n,n,n,n,n
COc1ccc2[nH]c3nc(SCc4nnc(-c5ccc(C)cc5)o4)nnc3c2c1,n,55,x,n,n,n,40,n
COc1ccc(O)c(/C=N/NC(=O)CCC(=O)Nc2ccc(C)cc2)c1,n,50,n,n,n,n,n,n
Cc1cccc(NC(=O)CSc2ccc(-c3cccs3)nn2)c1C,n,29,n,n,n,n,n,n
COc1cc(C(=O)Nc2cccc(-c3nc4cc(C)ccc4o3)c2C)cc(OC)c1OC,n,37.3,n,n,n,n,n,n
O=S(=O)(c1ccc2nc(-c3ccccc3)[nH]c2c1)N1CCN(c2ccc(Cl)cc2)CC1,n,37,n,n,n,n,n,n
COC(=O)[C@H](Cc1ccccc1)NC(=O)O[C@H]1C(=O)c2ccc(OC)cc2O[C@@H]1c1ccc2c(c1)OCO2,n,29,x,x,x,x,n,n
Cc1ccccc1OCC(=O)Nc1ccc2c(c1)Cc1ccccc1-2,n,29,x,n,n,n,n,n
COc1ccc(S(=O)(=O)NC(CC(=O)NCCc2ccc(OC)c(OC)c2)C(C)C)cc1 (stereo unspecified),n,n,n,n,n,n,x,x
Cc1ccc(C(=O)CSc2nc(C)cc(SCc3nnc(-c4ccccc4)o3)n2)cc1,n,28,n,n,n,n,n,n
COc1ccc2oc(C(=O)Nc3nccs3)c(C)c2c1,n,29,n,n,n,n,55,n
O=C(NCCc1ccccc1)OCc1cn(-c2ccc(F)cc2)nn1,x,x,n,x,x,x,x,x
Cc1ccc([C@H]2C[C@@H](O)[C@H](n3cc(-c4ccc(F)cc4)nn3)CN2Cc2cccs2)cc1,x,x,n,x,x,x,x,x
N#Cc1c(-c2cccs2)cc(C2CC2)nc1SCC(N)=O,n,36,n,n,n,n,31,n
O=C(Cc1ccccc1)NC1CCCCN(Cc2cccc(Cl)c2)C1=O (stereo unspecified),x,x,n,x,x,x,x,x
Cc1cc(NC(=O)CSc2nnc(NC(=O)C3CC(=O)N(c4ccccc4C)C3)s2)no1 (stereo unspecified),n,n,n,n,n,n,x,x
COc1ccc(NC(=O)c2cc(S(=O)(=O)N3CCc4ccccc43)cn2C)cc1OC,n,40,n,n,n,n,39,n
Cc1cc2c(cc1C)-c1c(ssc1=Nc1ccc(S(N)(=O)=O)cc1)C(C)(C)N2,n,n,n,n,n,n,x,x
O=C(CCC(=O)Nc1ccc(Br)cc1)N/N=C/c1ccc(O)cc1,n,28,n,n,n,n,n,n
Cc1ccc2nc(SCC(=O)N3N=C(c4cccs4)CC3c3ccc(F)cc3)nc(=O)n2c1 (stereo unspecified),x,x,n,x,x,x,x,x
COC(=O)[C@]1(Cc2ccccc2)NC=C(C(=O)c2ccc(F)cc2)[C@@H]1c1ccccc1,x,x,n,x,x,x,x,x
C=CCn1c(=NC(=O)c2cc(-c3cccs3)nc3ccccc23)sc2cc(S(N)(=O)=O)ccc21,n,29,n,n,n,n,n,n
O=c1c2ccccc2nc2c3ccccc3c(NCc3ccco3)nn12,n,32,n,n,n,n,n,n
COc1cc(NC(=O)c2ccccc2)c(C)cc1NC(=O)CSc1nnc(-c2ccco2)n1Cc1ccco1,x,x,n,x,x,x,x,x

# High-throughput results deposited in PubChem BioAssay by The Scripps Research Institute Molecular Screening Center.
